The values that follow come from PubChem BioAssay AID729 (The Scripps Research Institute Molecular Screening Center, 2007).

In all, about 97,000 compounds went through this assay and about 450 (0.46%) were called active. No stated cut-off is given here; in the data, active means activation above about 16%; inactive means the rest. The list comes from a sample in which actives are over-represented; it also holds similar structures and randomly drawn compounds.

The target in the test is Sphingosine 1-phosphate receptor 2 (Homo sapiens) (UniProt O95136). Put plainly: S1P2 receptor agonists, primary screen, cell-based (AID 729).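 Further: 0% = vehicle low control and 100% = maximal reference agonist.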 The settings on record: S1P2-expressing cell line, agonist reporter read-out; at 4.5 µM; active compounds read high.
Chain of Sphingosine 1-phosphate receptor 2 (Homo sapiens) (O95136 whole entry, looked up): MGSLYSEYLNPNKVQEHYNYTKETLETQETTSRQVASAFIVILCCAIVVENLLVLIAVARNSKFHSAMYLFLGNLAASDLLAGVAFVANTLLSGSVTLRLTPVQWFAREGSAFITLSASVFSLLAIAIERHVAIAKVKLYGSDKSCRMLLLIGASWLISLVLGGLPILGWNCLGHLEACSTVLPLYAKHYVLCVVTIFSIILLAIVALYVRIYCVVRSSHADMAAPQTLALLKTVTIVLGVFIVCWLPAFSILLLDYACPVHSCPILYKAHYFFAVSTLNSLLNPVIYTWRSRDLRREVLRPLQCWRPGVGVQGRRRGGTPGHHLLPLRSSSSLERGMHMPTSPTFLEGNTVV
Take `CSc1nc(-c2ccco2)nn1C(=O)CCc1ccccc1`: the activation is -4.35% (inactive).

Take `CC(C)C(NS(=O)(=O)c1cccs1)C(=O)Nc1nc(C(C)(C)C)cs1` (stereo not drawn): the activation is -5.87% (inactive).

On to `COc1cc(C2C(C(=O)OCCC#N)=C(C)NC3=C2S(=O)(=O)c2ccccc23)cc(OC)c1OC` (stereo not drawn), for which the activation was 26.2% (active).

With `Cn1c(=O)n(C)c2cc(/C=N/NC(=O)c3cccc(Br)c3)ccc21`, the activation is -7.52% (inactive).

Consider `O=C(c1cc2c(s1)CCC2)N1CCN(c2ccccc2)CC1`, for which the activation is -4.17% (inactive).

Consider `N#Cc1c(N)n(CCOC(=O)c2ccc(Cl)cc2)c2nc3ccccc3nc12`, for which the activation was 16.5% (active).

Take `CC(C)c1nc(N2CCOCC2)c(C#N)c2c1COC(C)(C)C2`: the activation was -3.4% (inactive).

As to `O=c1[nH]c(-c2cccs2)nc2ccccc12`, the activation is 71.4% (active).

Consider `Cc1nc2ccc(C(=O)N3CCN(c4ccccc4)CC3)cc2s1`, for which the activation was -0.32% (inactive).

In the case of `COC(=O)C1=C(C)N(C)C(C)=C(C(=O)OC)C1c1cccc(Br)c1`, the activation is -1.98% (inactive).

For the compound `COc1ccccc1/C=C/C1=NC(=C\N(C)C)/C(=O)O1`, the activation is 3.03% (inactive).

For `FC(F)(F)c1cccc(-c2cc3ccccc3nc2N2CCCC2)c1`, the activation was -10.1% (inactive).

Consider `Cc1ccc(-n2ccc(=O)c(C(=O)O)n2)cc1`, for which the activation is -0.77% (inactive).

Consider `COc1ccccc1Nc1ncnc2c1oc1ccccc12`, for which the activation is -9.1% (inactive).

Consider `CN(C)c1ccnc2sc3c(=O)n(-c4ccc(Cl)cc4)cnc3c12`, for which the activation was -3.21% (inactive).

Turning to `CC1Cc2ccccc2N1CC(=O)Nc1ccc2c(c1)OC(F)(F)O2` (stereo not drawn), the activation was 2.93% (inactive).

As for `Cc1ccc(S(=O)(=O)/N=C(/Nc2ccccn2)c2ccc(Cl)cc2)cc1`, the activation was -4.9% (inactive).

Consider `CCOC(=O)c1nc(Nc2ccc(C(=O)OC)cc2)c2ccccc2n1`, for which the activation was -2.78% (inactive).

On to `CCCn1c(=NC(C)=O)c(C(=O)OCC)cc2c(=O)n3ccccc3nc21`, for which the activation was 14.5% (inactive).

Consider `O=C(COc1ccc2c(C(F)(F)F)cc(=O)oc2c1)Nc1ccc2c(c1)OCCO2`, for which the activation was -0.82% (inactive).

Regarding `COc1ccc(N(CC(=O)N/N=C/c2cccs2)S(=O)(=O)c2ccc(OC)c(OC)c2)cc1`, the activation is -7.16% (inactive).

In the case of `COc1ccc(CSc2nc(N3CCOCC3)c3c(c2C#N)CC(C)(C)OC3)cc1`, the activation was -4.98% (inactive).

As to `CCC(C)NC(=O)c1c(N)n(/N=C/c2cccs2)c2nc3ccccc3nc12` (stereo not drawn), the activation is 11.4% (inactive).

Take `O=[N+]([O-])c1ccc(Oc2ccc(F)cc2Br)c2ccncc12`: the activation is -12.3% (inactive).

`CNC(=O)CN1C(=O)c2ccccc2S1(=O)=O`: the activation is -1.63% (inactive).

Regarding `Nc1c(C(=O)NCc2ccccc2)sc2nc3c(cc12)C(=O)CCC3`, the activation was -2.41% (inactive).

As to `COc1cc2c(cc1OC)C(C(=O)NCc1ccco1)C1c3ccccc3CCN1C2=O` (stereo not drawn), the activation was -4.83% (inactive).

Regarding `CCc1ccc2c(c1)C1(NN=C(c3ccccc3)S1)C(=O)N2` (stereo not drawn), the activation is -1.92% (inactive).

As for `CC(C)(C)c1ccc(OC2=CS(=O)(=O)c3ccccc32)cc1`, the activation was -6.02% (inactive).

Turning to `COc1ccc(NC(=O)COC(=O)Cn2c(C)nc3ccccc32)cc1OC`, the activation was -6.15% (inactive).

Take `O=Cc1c(N2CCN(c3cccc(Cl)c3)CC2)nc2ccccn2c1=O`: the activation is -4.84% (inactive).

With `Cc1ccc(-n2c(=O)c(C#N)cc3c(=O)n4ccccc4nc32)cc1C`, the activation is 5.21% (inactive).

Turning to `CCOC(=O)c1cc(C#N)c(N2CCCCC2)nc1-c1ccccc1`, the activation is -3.1% (inactive).

As to `O=C1Nc2ccc(Br)cc2/C1=N/N=C/C1=C(N2CCOCC2)C(=C\c2ccccc2)/CC1`, the activation is -5.74% (inactive).

Consider `O=C(Nc1ccccc1)c1ccc2nsnc2c1`, for which the activation is -2.63% (inactive).

Turning to `CCc1ccc(NC(=O)CN2C(=O)CSC2=O)cc1`, the activation was -3.93% (inactive).

Turning to `O=C(Cc1ccc2c(c1)CCCC2)Nc1ccccc1Cl`, the activation was -3.38% (inactive).

Take `CCOC(=O)c1sc(NC(=O)C(CC)Sc2nccn2C)nc1C` (stereo not drawn): the activation is -5.49% (inactive).

As to `CC(C)C(C)NC(=O)COc1ncnc2ccccc12` (stereo not drawn), the activation is -3.57% (inactive).

In the case of `COc1ccccc1N1CC(C(=O)Nc2ccc(S(=O)(=O)N3CCOCC3)cc2)CC1=O` (stereo not drawn), the activation was -6.57% (inactive).

As for `COc1ccc(-c2nc3ccccc3n2CCC(C)C)cc1OC`, the activation was -4.13% (inactive).

On to `CN(C)CCNC(=O)Nc1cccc(Cl)c1Cl`, for which the activation is -3.84% (inactive).

Take `Cc1nnc(SCC(=O)Nc2ncc3c(n2)CC(C)(C)CC3=O)s1`: the activation is -4.47% (inactive).

For the compound `O=C(O)c1ccccc1-c1ccccc1C(=O)Nc1cccc2ccccc12`, the activation was -6.33% (inactive).

With `Cn1nnnc1SCC(=O)Nc1ccccc1C(=O)NC1CC1`, the activation is -4.5% (inactive).

As to `CCCC1(C(=O)OCC)NC(c2ccc(N(C)C)cc2)C2C(=O)N(c3ccc4c(c3)OCCO4)C(=O)C21` (stereo not drawn), the activation was -0.77% (inactive).

For `O=C(NCc1ccco1)C1CCCN(S(=O)(=O)c2ccccc2)C1` (stereo not drawn), the activation was -2.97% (inactive).

With `O=C(NCCc1ccccc1)c1ccc(NC2=NC3CS(=O)(=O)CC3S2)cc1` (stereo not drawn), the activation was 0.04% (inactive).

Take `CS(=O)(=O)Nc1ccc(C(=O)N2CCCC2)cc1`: the activation is -1.67% (inactive).

Regarding `Cc1ccccc1-c1nnc(SCC(=O)NCc2ccc3c(c2)OCO3)n1C`, the activation is -6.95% (inactive).

As for `CC(C)C(=O)Nc1ccc2c(c1)oc1ccccc12`, the activation is 0.25% (inactive).

With `CSc1nc(N)c(C#N)c(-c2ccccc2Cl)c1C#N`, the activation was -7.07% (inactive).

For `CC(C)(C)C(=O)Cn1c(NCCO)nc2ccccc21`, the activation is 0.17% (inactive).

For the compound `C=C(C)Cn1c(N2CCCC2)nc2c1c(=O)[nH]c(=O)n2C`, the activation is 19.6% (active).

As for `O=C(Oc1ccc([N+](=O)[O-])cc1)c1ccc2ccccc2n1`, the activation was -2.37% (inactive).

For the compound `Cc1ccc(-c2nnc(C)c(N3CC(C)OC(C)C3)n2)cc1` (stereo not drawn), the activation was -6.7% (inactive).

Consider `CCNC(=O)NC(=O)C(C)OC(=O)c1cc(S(=O)(=O)N2CCCCCC2)ccc1OC` (stereo not drawn), for which the activation was -4.87% (inactive).

For the compound `CCOc1ccc(NC(=O)CN(C)CC(=O)Nc2cccc(Cl)c2C)cc1OCC`, the activation was -8.46% (inactive).

For `O=C1CCCc2c1nc(-c1cccc(Cl)c1)n2O`, the activation was -8.02% (inactive).

With `Nc1nnc(SCCN2C(=O)c3ccccc3S2(=O)=O)s1`, the activation is 17.5% (active).

Consider `Cc1sc2nc(SCC(N)=O)n(C)c(=O)c2c1C`, for which the activation was -6.32% (inactive).

Consider `CCc1nc(C)ccc1OCC(=O)N(CC)CC`, for which the activation is -0.52% (inactive).

As for `CCCCSc1[nH]c(=O)c(C(=O)OCC)cc1C#N`, the activation is -3.23% (inactive).

Turning to `CONC(=O)c1cc(OCC(F)(F)F)ccc1OCC(F)(F)F`, the activation was -3.47% (inactive).

For the compound `CCCc1nnc(NC(=O)CN2C(=O)c3ccccc3S2(=O)=O)s1`, the activation was -3.54% (inactive).

Take `Cn1cnc([N+](=O)[O-])c1Nc1ccccc1O`: the activation is -3.11% (inactive).

`COc1ccc(C2C(C(C)=O)=C(O)C(=O)N2c2nccs2)cc1` (stereo not drawn): the activation was -0.54% (inactive).

As to `O=C(O)COc1ccc(-c2nccc(-c3cccs3)n2)cc1`, the activation is -4.12% (inactive).

For `Cc1ccc(-c2nc(C)sc2CC(=O)O)cc1`, the activation is -2.07% (inactive).

Consider `Cc1ccc2oc(=O)c3cnn(CC(=O)N(Cc4ccco4)C4CCCCC4)c3c2c1`, for which the activation was -2.42% (inactive).

On to `O=c1oc2c(Cl)cc(Cl)cc2cc1-c1nnc(Nc2ccccc2F)s1`, for which the activation was -0.35% (inactive).

On to `O=C(NCc1ccc(Cl)cc1)c1cc(=O)nc2sc(-c3ccccc3)nn12`, for which the activation is -3.55% (inactive).

Take `Nc1nc(Br)c2ccccc2c1-c1ccc(F)cc1`: the activation was 4.89% (inactive).

For the compound `C=CCO/N=C(\C)c1c(O)c(C)c(-c2ccccc2)n(-c2ccccc2)c1=O`, the activation is -3% (inactive).

For the compound `CSc1nc2ccccc2cc1/C=C(\C#N)c1ccc(Cl)cc1Cl`, the activation was 19.8% (active).

In the case of `CCN(CC)CCCNC(=O)CCc1ccccc1`, the activation is -2.5% (inactive).

As for `C=CCn1c(-c2ccc(Cl)cc2)ccc(C#N)c1=O`, the activation is -1.04% (inactive).

For the compound `N/C(=N\OC(=O)CCC1CCCCC1)c1ccccn1`, the activation was -3.14% (inactive).

With `COC(=O)c1cc(OC)c(OC)cc1NC(=O)CSc1ccc(C)cc1`, the activation is -4.04% (inactive).

On to `CCn1cc(C(=O)NCC2COc3ccccc3O2)c2cc(OC)c(OC)cc2c1=O` (stereo not drawn), for which the activation is 19.9% (active).

Regarding `COc1ccc(C(=O)Nc2ccc(F)cc2F)cc1`, the activation is -5.08% (inactive).

In the case of `Cc1ccc(CNC(=O)C2CCCN2C(=O)NCc2ccccc2)cc1` (stereo not drawn), the activation was -8.36% (inactive).

With `COc1ccc(N(CCC#N)S(=O)(=O)c2ccc(Cl)cc2)cc1`, the activation was -1.5% (inactive).

Regarding `Cc1ccc(C(=O)N2CCCC2)c(F)c1F`, the activation is -3.27% (inactive).

For `COc1ccc(NC(=O)C(NC(C)=O)C(=O)NCc2ccccc2Cl)cc1` (stereo not drawn), the activation was -7.51% (inactive).

For `CC12CN3CC(C)(CN(C1)C3c1ccc(Cl)cc1Cl)C2=O` (stereo not drawn), the activation was -3.81% (inactive).

Turning to `Cc1ccc(C2C(C#N)C(C#N)N3CCCN23)cc1` (stereo not drawn), the activation is -4.89% (inactive).

Consider `Cc1cc(C)c(S(=O)(=O)NCC2CCC(C(=O)NCc3ccc4c(c3)OCO4)CC2)c(C)c1` (stereo not drawn), for which the activation is -5.15% (inactive).

Consider `CC(C)(C)OC(=O)c1c(N)n(CCCN2CCCC2=O)c2nc3ccccc3nc12`, for which the activation is 0.36% (inactive).

In the case of `COc1ccc(C(=O)/C=C/Nc2ccccn2)cc1`, the activation was 1.74% (inactive).

`O=C(CCCCCn1c(=O)[nH]c2ccccc2c1=O)NCCc1c[nH]c2ccccc12`: the activation is -8.42% (inactive).

On to `N#Cc1ccc(-c2ccc(Cl)cc2)nc1Oc1ccc(F)cc1`, for which the activation is -3.88% (inactive).

As for `CN(c1cccc(NC(=O)Nc2ccc(Cl)cc2)c1)S(C)(=O)=O`, the activation was -3.59% (inactive).

`O=C(/C=C/c1cccs1)c1cc(Cl)ccc1OC(=O)N1CCOCC1`: the activation was -8.27% (inactive).

For `OC(C#CCN1CCOCC1)(c1ccccc1)C1CCCCC1` (stereo not drawn), the activation is -4.7% (inactive).

In the case of `CN(C)c1ccc(/C=C2\NC(=S)N(Cc3ccccc3)C2=O)cc1`, the activation was -4.43% (inactive).

Consider `CCOc1ccccc1C1C(C(=O)OC)=CN(C)C=C1C(=O)OC`, for which the activation is 25.5% (active).

On to `COC(=O)C1=CN(C)C=C(C(=O)OC)C1c1ccc(Cl)cc1Cl`, for which the activation is 32.1% (active).
